# According to PubChem BioAssay (Tox21):
# Unmarked numbers belong to inactive results. Records with an inconclusive call do not appear. Where a call stands in place of a potency, no number is given. The source made the active and inactive calls. Unless noted, calls follow the shape of the dose curve; as a rule, active = well fitted curve in the direction sought with a large enough effect in the repeat runs; inconclusive = weak or mixed curves; inactive = no such curve, though single readings can be large; an effect the other way counts as inactive or inconclusive.
# Key:
# [1] = qHTS assay to identify small molecule agonists of H2AX (AID 1224845; active = well fitted activation curve with a large enough effect in the signal ratio in the repeat runs, not every such curve was filed as active; the % refers to the signal ratio; also: potency is read from the fitted curve at half-maximal effect)
# Outline: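 Wild-type CHO-K1 cells plated overnight, then exposed 3 hr at 37C to compounds at 15 concentrations (0.76% DMSO). Lysed, then HTRF anti-pH2AX(S139)-cryptate/anti-H2AX-d2 detection after 24 hr at room temperature; emissions 665 and 620 nm.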
# [2] = qHTS assay to identify small molecule agonists of H2AX - cell viability counter screen (AID 1224847; calls by dose curve; also: nearly all actives have a fitted effect of over 30% in size; also: potency is read from the fitted curve at half-maximal effect; as to activity change, negative = cytotoxicity: top concentration of the series differs between compounds)
# Outline: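 Cytotoxicity counter screen in wild-type CHO-K1 cells: a 3 hr compound treatment at 37C across 15 concentrations, followed by CellTiter-Glo luminescence to gauge viable cells.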
# [3] = qHTS assay to identify small molecule antagonists of the estrogen related receptor (ERR) signaling pathway from Tox21 library (AID 1224848); also: nearly all actives have a fitted effect of over 50% in size; also: potency is read from the fitted curve at half-maximal effect
# Outline: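 Cells: ERR line, 2,000/well; 6 h preincubation 37 C/5% CO2. Cpd in DMSO via pin tool; 18 h, 37 C. ONE-Glo, 30 min RT, luminescence.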
# [4] = qHTS assay to identify small molecule agonists of the estrogen related receptor (ERR) signaling pathway from Tox21 library (AID 1224849; calls by dose curve; also: nearly all actives have a fitted effect of over 15% in size); settings: ERR reporter cell line, ONE-Glo luciferase, 18 h; at 92.4 µM (top of the series) unless noted
# Outline: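 Six hours post-seeding at 37 C/5% CO2, ERR cells receive DMSO-solubilised compounds; after 18 h at 37 C, ONE-Glo reagent is applied and luminescence recorded.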
# [5] = qHTS RealTime-Glo MT Cell Viability Assay in HepG2 cells - 24 hour (AID 1224867); also: nearly all actives have a fitted effect of over 50% in size
# Outline: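 Cells + NanoLuc/prosubstrate dispensed (600 cells/well) → 5 h at 37 C/5% CO2 → compounds in DMSO transferred → 40 h incubation at 37 C, luminescence read at 0, 8, 16, 24, 32, 40 h.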
# [6] = A CellTox Green Cytotoxicity Assay to monitor cytotoxicity in HEK293 cells - 0 hour (AID 1224869); also: nearly all actives have a fitted effect of over 50% in size; also: potency is read from the fitted curve at half-maximal effect
# Outline: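 Seeding of HEK293 cells together with cytotoxicity dye preceded a 5 h incubation at 37 C/5% CO2. Test compounds in DMSO were then added and fluorescence monitored across 40 h.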
# [7] = qHTS assay to identify small molecule agonists of the hypoxia (HIF-1) signaling pathway - cell viability counter screen (AID 1224844; calls by dose curve; also: nearly all actives have a fitted effect of over 50% in size; also: potency is read from the fitted curve at half-maximal effect)
# Outline: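 Multiplexed with the HRE beta-lactamase assay, this viability read used CellTiter-Glo luminescence (30 min, RT) on HRE-bla ME-180 cells treated 17 hrs with compounds in 0.5% dialyzed FBS medium.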
# [8] = qHTS assay to identify small molecule agonists of the hypoxia (HIF-1) signaling pathway (AID 1224846; active = well fitted activation curve with a large enough effect in the signal ratio in the repeat runs, not every such curve was filed as active; the % refers to the signal ratio)
# Outline: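 Hypoxia-pathway activation was scored as increased beta-lactamase from an HRE-controlled reporter in ME-180 cells; plated at 2,000 cells per well with 0.5% dialyzed FBS, they were exposed 17 hrs to compounds and then given CCF4-AM.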
# [9] = qHTS RealTime-Glo MT Cell Viability Assay in HEK293 cells - 32 hour (AID 1224868); also: nearly all actives have a fitted effect of over 50% in size; also: potency is read from the fitted curve at half-maximal effect; as to activity change, negative = cytotoxic: top concentration of the series differs between compounds
# Outline: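 Tox21 10K qHTS, HEK293, 600 cells/well, RealTime-Glo reagent co-dispensed with cells; 5 h preincubation, compound by pintool, 37 C, luminescence at 0–40 h.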
structure (smiles),measurement,setting,value
CCCCc1ccc2nc(NC(=O)OC)[nH]c2c1,Potency,[1],inactive
same,Potency,[2],inactive
same,Potency,[3],inactive
same,"activity change, positive = activation",[4],17.3% [at 42.5 µM] (active)
same,Potency,[5],inactive
same,Potency,[6],inactive
OCc1c2ccccc2cc2ccccc12,Potency,[7],inactive
same,outcome,[8],inactive
same,Potency,[2],inactive
same,"activity change, positive = activation",[4],-18.3%
same,Potency,[5],inactive
same,Potency,[6],inactive
CCCCCOc1ccc(C2SC(=O)NC2=O)cc1OCC (stereo not drawn),Potency,[1],inactive
same,outcome,[8],inactive
same,Potency,[2],inactive
same,Potency,[5],inactive
same,Potency,[9],inactive
same,Potency,[6],inactive
Cc1cc(S(=O)(=O)O)c(N)cc1Cl,Potency,[1],inactive
same,outcome,[8],inactive
same,Potency,[2],inactive
same,Potency,[5],inactive
same,Potency,[9],inactive
same,Potency,[6],inactive
Clc1cccc(-c2cc(Cl)cc(Cl)c2)c1,Potency,[7],53 µM (active)
same,Potency,[3],inactive
same,"activity change, positive = activation",[4],-3.25%
same,Potency,[5],inactive
same,Potency,[9],inactive
same,Potency,[6],inactive
Cc1nc(N)nc(N)c1-c1ccc(Cl)c(Cl)c1,Potency,[7],inactive
same,outcome,[8],inactive
same,Potency,[2],1.24 µM (active)
same,Potency,[3],0.944 µM (active)
same,"activity change, positive = activation",[4],-56.5% [at 42.5 µM]
same,Potency,[5],inactive
same,Potency,[6],inactive
O=C1CCCc2ccccc21,Potency,[7],inactive
same,Potency,[1],inactive
same,Potency,[2],inactive
same,Potency,[3],inactive
same,"activity change, positive = activation",[4],6.42%
same,Potency,[5],inactive
same,Potency,[9],inactive
same,Potency,[6],inactive
NC1=NCC2c3ccccc3Cc3ccccc3N12 (stereo not drawn),Potency,[7],inactive
same,Potency,[1],inactive
same,outcome,[8],inactive
same,Potency,[2],inactive
same,Potency,[5],inactive
same,Potency,[9],inactive
same,Potency,[6],inactive
COc1ccc(S(=O)(=O)Nc2nnc(CC(C)C)s2)cc1,Potency,[7],inactive
same,Potency,[1],inactive
same,outcome,[8],inactive
same,Potency,[2],inactive
same,Potency,[5],inactive
same,Potency,[9],inactive
same,Potency,[6],inactive
CC(=O)N[C@@H](CC(C)C)C(=O)O,Potency,[7],inactive
same,Potency,[1],inactive
same,Potency,[2],inactive
same,Potency,[3],inactive
same,"activity change, positive = activation",[4],-0.851% [at 42.5 µM]
same,Potency,[5],inactive
same,Potency,[9],inactive
same,Potency,[6],inactive
CC1(C)S[C@@H]2[C@H](NC(=O)C(C(=O)O)c3ccccc3)C(=O)N2[C@H]1C(=O)O (stereo partly drawn),Potency,[7],inactive
same,Potency,[1],inactive
same,Potency,[2],inactive
same,Potency,[3],inactive
same,"activity change, positive = activation",[4],8.06% [at 42.5 µM]
same,Potency,[5],inactive
same,Potency,[9],inactive
same,Potency,[6],inactive
CCN(CC)C(=O)N(CC)CC,Potency,[7],inactive
same,Potency,[1],inactive
same,Potency,[2],inactive
same,Potency,[5],inactive
same,Potency,[9],inactive
same,Potency,[6],inactive
COc1ccc(Nc2ccc(OC)cc2)cc1,Potency,[2],inactive
same,Potency,[3],inactive
same,"activity change, positive = activation",[4],38% (active)
same,Potency,[5],inactive
same,Potency,[9],25 µM (active)
same,Potency,[6],inactive
COc1nc(C)nc(NC(=O)NS(=O)(=O)c2ccccc2OCCCl)n1,Potency,[1],inactive
same,Potency,[2],inactive
same,Potency,[3],inactive
same,"activity change, positive = activation",[4],-0.581%
same,Potency,[5],inactive
same,Potency,[9],inactive
O=Cc1ccc(O)c(O)c1O,Potency,[7],inactive
same,outcome,[8],inactive
same,Potency,[2],inactive
same,Potency,[5],inactive
same,Potency,[9],inactive
same,Potency,[6],inactive
O=C1CCN(c2ccccc2)N1,outcome,[8],inactive
same,Potency,[2],inactive
same,Potency,[3],17.3 µM (active)
same,"activity change, positive = activation",[4],-36.4%
same,Potency,[5],inactive
same,Potency,[9],inactive
OCCN(CCO)c1ccccc1,Potency,[7],inactive
same,Potency,[1],inactive
same,outcome,[8],inactive
same,Potency,[2],inactive
same,Potency,[5],inactive
same,Potency,[9],inactive
same,Potency,[6],inactive
O=C1N(c2ccccc2)c2ccccc2C1(Cc1ccncc1)Cc1ccncc1,Potency,[7],inactive
same,Potency,[1],inactive
same,Potency,[2],inactive
same,Potency,[3],inactive
same,"activity change, positive = activation",[4],5.08% [at 42.5 µM]
same,Potency,[5],inactive
same,Potency,[9],inactive
same,Potency,[6],inactive
CC(C)NC[C@@H](O)COc1cccc2ccccc12,Potency,[7],inactive
same,Potency,[1],inactive
same,Potency,[2],inactive
same,Potency,[5],inactive
same,Potency,[9],inactive
CC(C)NCC(O)COc1ccc(CCOCC2CC2)cc1 (stereo not drawn),Potency,[7],inactive
same,Potency,[1],inactive
same,Potency,[2],inactive
same,Potency,[5],inactive
same,Potency,[9],inactive
same,Potency,[6],inactive
CN(C)CCOc1ccccc1Cc1ccccc1,Potency,[1],inactive
same,Potency,[2],inactive
same,Potency,[3],inactive
same,"activity change, positive = activation",[4],6.12% [at 42.5 µM]
same,Potency,[5],inactive
same,Potency,[6],inactive
Cc1ccc(C=O)s1,Potency,[7],inactive
same,Potency,[2],inactive
same,Potency,[3],inactive
same,"activity change, positive = activation",[4],3.35%
same,Potency,[5],inactive
same,Potency,[9],inactive
same,Potency,[6],24.5 µM (active)
CCCCCCOc1ccc(N)cc1,Potency,[1],56.6 µM (active)
same,Potency,[3],inactive
same,"activity change, positive = activation",[4],2.67%
same,Potency,[5],inactive
same,Potency,[6],inactive
O=c1oc2c(O)c(O)cc3c(=O)oc4c(O)c(O)cc1c4c23,activation,[8],-0.716% [at 15.8 µM]
same,"activity change, negative = cytotoxicity",[2],0.906% [at 31.6 µM]
same,"activity, negative = inhibition",[3],4.6% [at 19 µM]
same,"activity change, positive = activation",[4],2.5% [at 19 µM]
same,"activity change, negative = cytotoxicity",[5],-9.61% [at 15.8 µM]
same,"activity change, negative = cytotoxic",[9],-21.3% [at 15.8 µM]
CCOC(=O)COc1ccc2c(c1)CC(NCC(O)c1cccc(Cl)c1)CC2 (stereo not drawn),Potency,[7],inactive
same,Potency,[1],inactive
same,outcome,[8],inactive
same,"activity change, positive = activation",[4],-15.6%
same,Potency,[5],inactive
same,Potency,[9],inactive
same,Potency,[6],inactive
Cc1ccccc1C(=O)Nc1ccc(C(=O)N2CCCC(O)c3cc(Cl)ccc32)c(C)c1 (stereo not drawn),Potency,[7],inactive
same,Potency,[1],inactive
same,Potency,[2],inactive
same,"activity change, positive = activation",[4],-27% [at 42.5 µM]
same,Potency,[5],inactive
CCC(=O)c1ccc2c(c1)N(CCCN(C)C)c1ccccc1S2,Potency,[7],inactive
same,Potency,[1],inactive
same,Potency,[2],inactive
same,Potency,[5],inactive
same,Potency,[9],16.9 µM (active)
same,Potency,[6],inactive
CO[C@@]1(NC(=O)CSCC#N)C(=O)N2C(C(=O)O)=C(CSc3nnnn3C)CS[C@@H]21,Potency,[7],inactive
same,Potency,[1],inactive
same,Potency,[2],inactive
same,Potency,[5],inactive
same,Potency,[9],inactive
same,Potency,[6],inactive
CC1=C(CC(=O)O)c2cc(F)ccc2/C1=C\c1ccc(S(C)(=O)=O)cc1,Potency,[1],inactive
same,Potency,[2],inactive
same,Potency,[3],inactive
same,"activity change, positive = activation",[4],5.91% [at 42.5 µM]
same,Potency,[5],inactive
same,Potency,[9],inactive
same,Potency,[6],inactive
CC1(C)C(=O)N(Cl)C(=O)N1Br,Potency,[7],inactive
same,Potency,[1],inactive
same,outcome,[8],inactive
same,Potency,[2],inactive
same,Potency,[5],inactive
same,Potency,[9],inactive
same,Potency,[6],inactive
